This is part of a sample that, as a whole, favours compounds with a hit. Of some 83,000 tested, about 20% had one in any assay.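 48-hour exposure, single concentration, 96-well plates; percent growth endpoint where 0 means no net growth. Active: below 10.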 Values without a mark were called inactive. Calls of active or inactive are those of the source.
Key:
Experiment in all cases: NCI-60 one-dose screen, 48 h (100 = growth as untreated, 0 = no growth, -100 = all killed)
Details in all cases: 10 µM unless noted
SR leukemia = system: SR leukemia
RPMI-8226 leukemia = system: RPMI-8226 leukemia
OVCAR-8 ovarian = system: OVCAR-8 ovarian
OVCAR-5 ovarian = system: OVCAR-5 ovarian
OVCAR-4 ovarian = system: OVCAR-4 ovarian
SK-OV-3 ovarian = system: SK-OV-3 ovarian
IGROV1 ovarian = system: IGROV1 ovarian
OVCAR-3 ovarian = system: OVCAR-3 ovarian
HS 578T breast = system: HS 578T breast
NCI/ADR-RES ovarian = system: NCI/ADR-RES ovarian
T-47D breast = system: T-47D breast
BT-549 breast = system: BT-549 breast
MDA-MB-435 melanoma = system: MDA-MB-435 melanoma
SW-620 colon = system: SW-620 colon
MCF7 breast = system: MCF7 breast
HCT-116 colon = system: HCT-116 colon
HCC-2998 colon = system: HCC-2998 colon
KM12 colon = system: KM12 colon

Compound	growth (SR leukemia)	growth (RPMI-8226 leukemia)	growth (OVCAR-8 ovarian)	growth (OVCAR-5 ovarian)	growth (OVCAR-4 ovarian)	growth (SK-OV-3 ovarian)	growth (IGROV1 ovarian)	growth (OVCAR-3 ovarian)	growth (HS 578T breast)	growth (NCI/ADR-RES ovarian)	growth (T-47D breast)	growth (BT-549 breast)	growth (MDA-MB-435 melanoma)	growth (SW-620 colon)	growth (MCF7 breast)	growth (HCT-116 colon)	growth (HCC-2998 colon)	growth (KM12 colon)
O=S(=O)(c1ccccc1)n1cc2c(c1)-c1nc(Nc3ncccn3)sc1CC2	74.6%	71.3%	65%	95.8%	-27.9% (active)	66%	70.4%	40.3%	22.4%	53%	53%	63.8%	61.5%	65.1%	49.5%	23.1%	85%	82.8%
COc1ccc(NC2=C(I)C(=O)c3ncccc3C2=O)cc1	6.66% (active)	4.44% (active)	8.5% (active)	-62.8% (active)	-88.3% (active)	50%	-43.9% (active)	-10.1% (active)	-15.9% (active)	0.698% (active)	-32.7% (active)	-6.34% (active)	-88.9% (active)	-60.6% (active)	-53.5% (active)	2.09% (active)	47.6%	15.3%
COc1ccc(\C=N/N=C(N)/C(N)=N\N=C/c2ccc(OC)cc2)cc1	46.9%	79.2%	117%	107%	117%	96.1%	122%	108%	87.3%	107%	90.3%	116%	107%	103%	104%	113%	110%	110%
CC(=O)Oc1ccc(N2C(=O)C(Cl)=C(Nc3cccc(C(F)(F)F)c3)C2=O)cc1	80.4%	77.6%	97.9%	91.5%	110%	87.9%	97.1%	91.9%	107%	97.5%	86.6%	85.8%	97.5%	99.1%	92.8%	91%	104%	96.3%
O=C(Nc1nc2ccc(C(=O)N3CCN(/C=C/c4ccccc4)CC3)cc2s1)c1ccc(NCCc2ccccc2)c([N+](=O)[O-])c1	-13.7% (active)	18.5%	68.4%	83.6%	42.9%	62.9%	64.3%	59.3%	69%	70.2%	43.2%	71.9%	55.8%	4.25% (active)	16%	11.2%	76.9%	53.5%
O=S(=O)(Nc1ccc(F)cc1F)c1ccc(-c2cnc(C3CC3)o2)cc1	10.9%	18.1%	38.4%	51.8%	46.8%	45.6%	32.6%	13.4%	27.4%	19.4%	31.9%	17.2%	-33.8% (active)	23.7%	20.3%	21.2%	54.9%	30.1%
C#COc1cccc(Nc2c(C#N)cnc3ncc(NC(=O)CCl)cc23)c1	10.2% [6.25 µM]	-18.2% [6.25 µM] (active)	32.2% [6.25 µM]	42.9% [6.25 µM]	54.5% [6.25 µM]	60.4% [6.25 µM]	14.1% [6.25 µM]	7.58% [6.25 µM] (active)	66.8% [6.25 µM]	76.5% [6.25 µM]	4.8% [6.25 µM] (active)	40.3% [6.25 µM]	41.4% [6.25 µM]	9.61% [6.25 µM] (active)	5.39% [6.25 µM] (active)	-3.66% [6.25 µM] (active)	31.7% [6.25 µM]	31.4% [6.25 µM]
c1cnc2c(-c3nc4ccc5[nH]ncc5c4c4c3CCCC4)c[nH]c2c1	5.93% (active)	34.5%	23.8%	37.3%	27.9%	51.5%	18%	26.4%	63.4%	80.6%	38.1%	72.5%	51.9%	18.9%	9.3% (active)	0.564% (active)	54.7%	26.9%
O=S(=O)(NCCNc1nccc(-c2c(-c3ccc(F)c(O)c3)nc3occn23)n1)c1ccc(Cl)cc1	75.8%	85.3%	86%	127%	109%	87.1%	87.4%	104%	89%	102%	92.3%	107%	38.6%	112%	71.6%	60.9%	102%	84%
O=C1NC(=C(Cl)Cl)/C(=N\S(=O)(=O)NCc2ccccc2)N1	65.3%	75.6%	94.6%	98.4%	108%	97.1%	102%	105%	122%	109%	52%	97.8%	95.8%	111%	74.4%	94.2%	127%	62.9%
O=C(CSC(=S)n1cnnc1)NC(=O)c1ccccc1	85.3%	100%	115%	100%	100%	105%	108%	96.7%	103%	99.7%	100%	102%	113%	103%	99.3%	112%	104%	103%
CCN(CC)CC(O)COc1c(Br)c(Br)c(Br)c2c1OC(C)(C)C2 (stereo unspecified)	16.7%	85.5%	126%	93.2%	82.9%	97.9%	607%	14%	-69.4% (active)	85%	69.5%	95.6%	1.3% (active)	-65.9% (active)	73.2%	45.5%	76%	53.8%
CCOC(=O)c1nn(-c2ccc(S(N)(=O)=O)cc2)c2nc(C)cc(=O)n12	104%	103%	105%	117%	102%	105%	98.7%	110%	103%	103%	106%	106%	105%	106%	92.4%	106%	109%	102%
O=C(Nc1nc(-c2ccc(Cl)cc2)nc2c1sc(=S)n2-c1ccccc1)C(F)(F)F	19.9%	51.2%	27.1%	62.6%	-53.5% (active)	25.2%	32.9%	16.8%	11.5%	32%	-14.8% (active)	28.3%	50.6%	34.3%	57.1%	3.7% (active)	68.4%	32.8%
O=c1scc(-c2ccc(C(F)(F)F)cc2)s1	89.9%	97.7%	94.7%	95.6%	76.8%	99.3%	72.6%	103%	92.1%	102%	95.6%	88.3%	87.5%	96.8%	64.9%	100%	76.7%	109%
CCCCCCCC[C@@H]1N[C@@H](C(=O)OC)Cc2c1[nH]c1ccccc21	107%	95.4%	98.6%	89%	91.9%	101%	82.9%	101%	91.7%	86.5%	92.7%	105%	99.8%	94.6%	92%	95.7%	107%	99.7%
COc1ccc2c(c1)CC[C@H](O)/C2=C/c1cc(OC)c(OC)c(OC)c1	-5.45% (active)	34.3%	16.1%	61%	41.1%	13.9%	27.8%	-18.3% (active)	33.3%	6.93% (active)	51.9%	4.02% (active)	-54.4% (active)	21.1%	16%	2.27% (active)	22.1%	10.8%

— PubChem BioAssay (NCI)
